Laboratory results from the supplement of paper PMC3545927.
This is one part of the list. No count for the full screen is at hand.

Target: furin, P09958
Assay: furin cleavage Z-score vs untreated control; higher = more cleavage, active = 3.5 or more, inactive = 1 or less, 8 variable residues between constant flanks
In short: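 Cleavage by purified furin was measured on 8-mer peptides fused to a cDNA oligonucleotide and held on magnetic beads by their N-terminus. Reactions (0.01 ml, 1:10 enzyme:substrate) ran 7.5, 15 or 30 min in 50 mM HEPES pH 7.5 with CaCl2 and NaCl. Released DNA was adapter-tagged by PCR and sequenced, with read counts giving abundance. Log counts versus furin-free reactions were lowess-adjusted and scaled by median absolute deviation to give the cleavage Z-score.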

Chain of furin, P09958 (P09958 whole entry): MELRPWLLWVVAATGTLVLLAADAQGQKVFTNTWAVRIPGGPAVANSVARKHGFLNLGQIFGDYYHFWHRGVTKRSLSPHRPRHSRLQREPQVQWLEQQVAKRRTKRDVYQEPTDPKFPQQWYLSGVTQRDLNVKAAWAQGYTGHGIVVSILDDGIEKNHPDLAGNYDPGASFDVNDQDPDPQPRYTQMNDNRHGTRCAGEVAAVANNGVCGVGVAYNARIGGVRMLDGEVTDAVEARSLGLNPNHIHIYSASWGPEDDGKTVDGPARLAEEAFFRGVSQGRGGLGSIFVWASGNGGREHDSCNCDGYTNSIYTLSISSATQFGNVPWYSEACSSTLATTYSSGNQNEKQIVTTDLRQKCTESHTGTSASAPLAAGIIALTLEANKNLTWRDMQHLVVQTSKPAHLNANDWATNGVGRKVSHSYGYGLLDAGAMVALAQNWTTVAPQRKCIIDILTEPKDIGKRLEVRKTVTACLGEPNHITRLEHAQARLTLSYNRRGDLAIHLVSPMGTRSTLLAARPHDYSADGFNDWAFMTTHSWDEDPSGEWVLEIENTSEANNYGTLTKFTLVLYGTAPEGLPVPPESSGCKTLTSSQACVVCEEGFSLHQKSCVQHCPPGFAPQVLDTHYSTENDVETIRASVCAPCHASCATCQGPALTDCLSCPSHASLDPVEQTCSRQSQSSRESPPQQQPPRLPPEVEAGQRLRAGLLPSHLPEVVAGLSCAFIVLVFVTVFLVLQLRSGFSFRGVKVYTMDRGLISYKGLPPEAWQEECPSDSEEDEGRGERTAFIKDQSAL

Which results are given for CAKVKANLLSAGNASASA [HC1409]?
furin cleavage Z-score (7.5 min): 0.199 (inactive); furin cleavage Z-score (15 min): -1.82 (inactive); furin cleavage Z-score (30 min): -0.858 (inactive)

CADYMEECSQAGNASASA [HC1809] was tested. Which “furin cleavage Z-score” value (7.5 min) did it give?
The value was 0.775 (inactive).

What about the “furin cleavage Z-score” value (15 min) of the same sequence?
Its value is 0.374 (inactive).

And the “furin cleavage Z-score” value (30 min)?
Its value is -0.614 (inactive).

Which results are given for CAMEQCSQHLAGNASASA [HC1722]?
furin cleavage Z-score (7.5 min): 2.51; furin cleavage Z-score (15 min): 1.08; furin cleavage Z-score (30 min): 0.422 (inactive)

What does the source list for CANGTMRIVGAGNASASA [HC1181]?
furin cleavage Z-score (7.5 min): 0.253 (inactive); furin cleavage Z-score (15 min): 1.69; furin cleavage Z-score (30 min): -0.0933 (inactive)

Which “furin cleavage Z-score” value (7.5 min) does the source give for CAEVVTITWVAGNASASA [HC145] here?
Its value is -0.85 (inactive).

And the “furin cleavage Z-score” value (15 min)?
The value was 0.512 (inactive).

What about the “furin cleavage Z-score” value (30 min) of the same sequence?
The value was -0.407 (inactive).

How did the “furin cleavage Z-score” value (7.5 min) turn out when CAIFRAAVCTAGNASASA [HC750] was run?
Its value is -0.737 (inactive).

And the “furin cleavage Z-score” value (15 min)?
Its value is -0.718 (inactive).

What about the “furin cleavage Z-score” value (30 min) of the same sequence?
The value was -0.0235 (inactive).

Which “furin cleavage Z-score” value (7.5 min) does the source give for CACCSMSYSWAGNASASA [HC1370] here?
The value was 0.447 (inactive).

What about the “furin cleavage Z-score” value (15 min) of the same sequence?
Its value is -0.385 (inactive).

And the “furin cleavage Z-score” value (30 min)?
The value was 0.225 (inactive).

For CADRHFRKRSAGNASASA [FS-925], which “furin cleavage Z-score” value (7.5 min) is on record?
Its value is 9.05 (active).

What about the “furin cleavage Z-score” value (15 min) of the same sequence?
The value was 11.3 (active).

What about the “furin cleavage Z-score” value (30 min) of the same sequence?
Its value is 9.58 (active).

CATLARRKRSAGNASASA [FS-1423] was tested. Which “furin cleavage Z-score” value (7.5 min) did it give?
The value was 11.4 (active).

And the “furin cleavage Z-score” value (15 min)?
The value was 11.2 (active).

And the “furin cleavage Z-score” value (30 min)?
Its value is 9.32 (active).

Which “furin cleavage Z-score” value (7.5 min) does the source give for CAERRKRKRSAGNASASA [FS-1119] here?
Its value is 11.5 (active).

What about the “furin cleavage Z-score” value (15 min) of the same sequence?
Its value is 11.6 (active).

What about the “furin cleavage Z-score” value (30 min) of the same sequence?
The value was 9.13 (active).

CASNGRRKRSAGNASASA [FS-1570] was tested. Which “furin cleavage Z-score” value (7.5 min) did it give?
Its value is 11 (active).

What about the “furin cleavage Z-score” value (15 min) of the same sequence?
The value was 11.1 (active).

What about the “furin cleavage Z-score” value (30 min) of the same sequence?
The value was 9.24 (active).

Which “furin cleavage Z-score” value (7.5 min) does the source give for CAEVVTLTWVAGNASASA [HC144] here?
The value was 0.108 (inactive).

What about the “furin cleavage Z-score” value (15 min) of the same sequence?
The value was 1.05.

And the “furin cleavage Z-score” value (30 min)?
Its value is -0.447 (inactive).

What does the source list for CACSLTPPHSAGNASASA [HC1415]?
furin cleavage Z-score (7.5 min): -1.29 (inactive); furin cleavage Z-score (15 min): -4.97 (inactive); furin cleavage Z-score (30 min): -1.14 (inactive)

With CATRSFGSSSAGNASASA [HC1335] as the sequence, how does the “furin cleavage Z-score” value (7.5 min) read?
Its value is 0.518 (inactive).

What about the “furin cleavage Z-score” value (15 min) of the same sequence?
Its value is -0.799 (inactive).

And the “furin cleavage Z-score” value (30 min)?
Its value is -0.228 (inactive).

CATSSSRKRSAGNASASA [FS-572] was tested. Which “furin cleavage Z-score” value (7.5 min) did it give?
The value was 1.17.

And the “furin cleavage Z-score” value (15 min)?
The value was 0.258 (inactive).

And the “furin cleavage Z-score” value (30 min)?
The value was 1.99.

Which “furin cleavage Z-score” value (7.5 min) does the source give for CATRSVRKRSAGNASASA [FS-100] here?
The value was 10 (active).

What about the “furin cleavage Z-score” value (15 min) of the same sequence?
Its value is 8.16 (active).

And the “furin cleavage Z-score” value (30 min)?
The value was 6.31 (active).

How did the “furin cleavage Z-score” value (7.5 min) turn out when CAGYRRCRASAGNASASA [HC1508] was run?
Its value is 0.58 (inactive).

What about the “furin cleavage Z-score” value (15 min) of the same sequence?
Its value is -0.0246 (inactive).

And the “furin cleavage Z-score” value (30 min)?
Its value is 0.472 (inactive).

Which “furin cleavage Z-score” value (7.5 min) does the source give for CAWKKPDYEPAGNASASA [HC1311] here?
The value was -0.0824 (inactive).

And the “furin cleavage Z-score” value (15 min)?
Its value is -0.0771 (inactive).

What about the “furin cleavage Z-score” value (30 min) of the same sequence?
Its value is 0.0457 (inactive).

Which results are given for CAPQKKNKRNAGNASASA [HC164]?
furin cleavage Z-score (7.5 min): 5.11 (active); furin cleavage Z-score (15 min): 6.33 (active); furin cleavage Z-score (30 min): 5.55 (active)

With CAKKMRVWRDAGNASASA [FS-674] as the sequence, how does the “furin cleavage Z-score” value (7.5 min) read?
Its value is 4.34 (active).

And the “furin cleavage Z-score” value (15 min)?
The value was 5.37 (active).

And the “furin cleavage Z-score” value (30 min)?
Its value is 5.78 (active).

How did the “furin cleavage Z-score” value (7.5 min) turn out when CAYRHRKKRNAGNASASA [FS-902] was run?
Its value is 2.85.

And the “furin cleavage Z-score” value (15 min)?
The value was 1.03.

What about the “furin cleavage Z-score” value (30 min) of the same sequence?
Its value is -0.551 (inactive).

For CAKKKRMAMAAGNASASA [FS-2867], which “furin cleavage Z-score” value (7.5 min) is on record?
The value was -0.103 (inactive).

And the “furin cleavage Z-score” value (15 min)?
Its value is 0.494 (inactive).

And the “furin cleavage Z-score” value (30 min)?
The value was 1.89.

What does the source list for CAPKPQKKNKAGNASASA [HC163]?
furin cleavage Z-score (7.5 min): -1.39 (inactive); furin cleavage Z-score (15 min): -0.337 (inactive); furin cleavage Z-score (30 min): -0.509 (inactive)

How did the “furin cleavage Z-score” value (7.5 min) turn out when CAKTTRKKRNAGNASASA [FS-263] was run?
The value was 7.57 (active).

What about the “furin cleavage Z-score” value (15 min) of the same sequence?
Its value is 8.3 (active).

And the “furin cleavage Z-score” value (30 min)?
The value was 5.21 (active).

Which results are given for CAKKNKRNTNAGNASASA [HC165]?
furin cleavage Z-score (7.5 min): 4.17 (active); furin cleavage Z-score (15 min): 6.77 (active); furin cleavage Z-score (30 min): 5.31 (active)

CAPVPPPRKKAGNASASA [HC1322] was tested. Which “furin cleavage Z-score” value (7.5 min) did it give?
The value was 0.00444 (inactive).

And the “furin cleavage Z-score” value (15 min)?
The value was 1.55.

And the “furin cleavage Z-score” value (30 min)?
The value was 0.99 (inactive).

With CAARLIVFPDAGNASASA [HC1449] as the sequence, how does the “furin cleavage Z-score” value (7.5 min) read?
Its value is -1.5 (inactive).

And the “furin cleavage Z-score” value (15 min)?
The value was -0.858 (inactive).

And the “furin cleavage Z-score” value (30 min)?
The value was -0.313 (inactive).

For CANKRNTNRRAGNASASA [HC166], which “furin cleavage Z-score” value (7.5 min) is on record?
The value was 0.476 (inactive).

And the “furin cleavage Z-score” value (15 min)?
The value was 1.53.

And the “furin cleavage Z-score” value (30 min)?
Its value is -0.249 (inactive).

CAVECCSMSYAGNASASA [HC2012] was tested. Which “furin cleavage Z-score” value (7.5 min) did it give?
The value was 0.483 (inactive).

What about the “furin cleavage Z-score” value (15 min) of the same sequence?
The value was 1.15.

And the “furin cleavage Z-score” value (30 min)?
The value was 0.164 (inactive).

Which “furin cleavage Z-score” value (7.5 min) does the source give for CAAETHVTGGAGNASASA [HC352] here?
Its value is -0.704 (inactive).

What about the “furin cleavage Z-score” value (15 min) of the same sequence?
The value was -0.0263 (inactive).

And the “furin cleavage Z-score” value (30 min)?
The value was -0.814 (inactive).

What does the source list for CASHITAEAAAGNASASA [HC1250]?
furin cleavage Z-score (7.5 min): -0.151 (inactive); furin cleavage Z-score (15 min): -1.71 (inactive); furin cleavage Z-score (30 min): -1.91 (inactive)

Which “furin cleavage Z-score” value (7.5 min) does the source give for CADNVTPIDTAGNASASA [HC1435] here?
The value was -0.0484 (inactive).

What about the “furin cleavage Z-score” value (15 min) of the same sequence?
The value was -0.00567 (inactive).

And the “furin cleavage Z-score” value (30 min)?
The value was -0.908 (inactive).

How did the “furin cleavage Z-score” value (7.5 min) turn out when CAIASWAIKWAGNASASA [HC515] was run?
Its value is -0.183 (inactive).

What about the “furin cleavage Z-score” value (15 min) of the same sequence?
The value was 0.294 (inactive).

And the “furin cleavage Z-score” value (30 min)?
The value was -1.7 (inactive).

What does the source list for CALIHLHQNIAGNASASA [HC505]?
furin cleavage Z-score (7.5 min): 0.141 (inactive); furin cleavage Z-score (15 min): -1.53 (inactive); furin cleavage Z-score (30 min): 0.884 (inactive)

With CAVHCCSMSYAGNASASA [HC2015] as the sequence, how does the “furin cleavage Z-score” value (7.5 min) read?
Its value is 0.313 (inactive).

What about the “furin cleavage Z-score” value (15 min) of the same sequence?
Its value is -1.84 (inactive).

What about the “furin cleavage Z-score” value (30 min) of the same sequence?
The value was 0.688 (inactive).

How did the “furin cleavage Z-score” value (7.5 min) turn out when CAPQLPGIPFAGNASASA [HC1161] was run?
Its value is -0.711 (inactive).

And the “furin cleavage Z-score” value (15 min)?
Its value is -1.22 (inactive).

And the “furin cleavage Z-score” value (30 min)?
The value was 0.14 (inactive).

What does the source list for CATNPCSGSWAGNASASA [HC1861]?
furin cleavage Z-score (7.5 min): -0.962 (inactive); furin cleavage Z-score (15 min): -0.755 (inactive); furin cleavage Z-score (30 min): -0.828 (inactive)

How did the “furin cleavage Z-score” value (7.5 min) turn out when CAEEVTSTWVAGNASASA [HC2172] was run?
The value was -0.33 (inactive).

And the “furin cleavage Z-score” value (15 min)?
The value was 0.0818 (inactive).

What about the “furin cleavage Z-score” value (30 min) of the same sequence?
The value was 0.598 (inactive).

Which “furin cleavage Z-score” value (7.5 min) does the source give for CAKTLRTKRNAGNASASA [FS-1352] here?
Its value is 9.31 (active).

And the “furin cleavage Z-score” value (15 min)?
The value was 8.38 (active).

What about the “furin cleavage Z-score” value (30 min) of the same sequence?
Its value is 6.89 (active).

Which “furin cleavage Z-score” value (7.5 min) does the source give for CAKKMRNKRNAGNASASA [FS-42] here?
The value was 10.5 (active).

And the “furin cleavage Z-score” value (15 min)?
Its value is 10.9 (active).

And the “furin cleavage Z-score” value (30 min)?
The value was 9.3 (active).

Which results are given for CASTPCSAWLAGNASASA [HC2548]?
furin cleavage Z-score (7.5 min): -0.0997 (inactive); furin cleavage Z-score (15 min): -0.849 (inactive); furin cleavage Z-score (30 min): -0.533 (inactive)

CADREVPCHRAGNASASA [HC2431] was tested. Which “furin cleavage Z-score” value (7.5 min) did it give?
The value was 0.898 (inactive).

What about the “furin cleavage Z-score” value (15 min) of the same sequence?
The value was 1.78.

What about the “furin cleavage Z-score” value (30 min) of the same sequence?
Its value is 1.29.

With CATTPCSGSWAGNASASA [HC54] as the sequence, how does the “furin cleavage Z-score” value (7.5 min) read?
The value was -0.34 (inactive).

What about the “furin cleavage Z-score” value (15 min) of the same sequence?
The value was -3.09 (inactive).

And the “furin cleavage Z-score” value (30 min)?
The value was -0.396 (inactive).
